About 710 (39%) of roughly 1,800 compounds were called active. Not shown: some 28% with an inconclusive outcome.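 The calls were made as follows: active = luciferase signal rise whose fitted curve crosses a set activity limit at or below the top valid tested dose; inconclusive = flat fit with 30 to 70% rise, or poor fit; inactive = signal falling, flat within 30%, or crossing above top dose.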 The list is a sample of the results. Results with a measured potency or affinity are listed apart.
Assay: reporter signal increase, D54 LucT cells – cell-based, luminescence, cherry pick, counter-screen for N-linked glycosylation inhibitor project, dose response (AID 624404)
Conditions: D54 LucT luciferase reporter counterscreen, 24 h; series mostly up to 19.5 µM
For `O=C(NCCN1C(=O)S/C(=C\c2cccc(Cl)c2Cl)C1=O)C1=COCCO1`, the outcome was “inactive”. With `Cc1noc2ncnc(Sc3ccc(Cl)cc3)c12` the outcome was “inactive”. For `COC(=O)c1cc(=O)n(Cc2ccco2)c(=Nc2ccc(F)cc2)s1`, the outcome was “inactive”. For `CCn1c(=O)cc(C(=O)OC)sc1=Nc1ccc(F)c(F)c1`, the outcome was “inactive”. For `CCN(CC(=O)Nc1ccccc1OC)CC(=O)Nc1ccccc1-c1ccccc1`, the outcome was “inactive”. For `CCCc1cc(C(=O)N/N=C/c2ccc(C)o2)c2ccccc2n1`, the outcome was “inactive”. In the case of `COc1ccc(C(=O)NCCN(C)C)c2nc3ccccc3cc12`, the outcome is reported as “inactive”. In the case of `O=C(/C=C/c1ccc(-c2ccccc2[N+](=O)[O-])o1)c1ccc(Br)cc1`, the outcome is reported as “inactive”. In the case of `N#Cc1cc2[nH]c3ccccc3c2[n+](-c2ccc([N+](=O)[O-])cc2)c1N`, the outcome is reported as “inactive”. In the case of `Cn1cnc([N+](=O)[O-])c1Sc1nc2ccccc2[nH]1`, the outcome is reported as “inactive”. In the case of `CCN(CC)CCNc1ccc(CO)c2oc3cc(Cl)ccc3c(=O)c12`, the outcome is reported as “inactive”. In the case of `CCn1c(=O)c2cc(C(=O)NCCN(C)C)sc2c2ccccc21`, the outcome is reported as “inactive”. For `CCN(CC)CCNc1ccc(CO)c2oc3ccccc3c(=O)c12`, the outcome was “inactive”. With `Cn1nc(C(F)(F)F)c(/C=N/OC(=O)c2ccccc2Cl)c1SCc1ccc(Cl)cc1` the outcome was “inactive”. In the case of `CCCCc1ccc(N/C(N)=N/c2nc(C)cc(C)n2)cc1`, the outcome is reported as “inactive”. With `Cc1cc(C)nc(/N=C(\N)Nc2ccc(OCCC(C)C)cc2)n1` the outcome was “inactive”. With `O=C(/C=C/c1ccc([N+](=O)[O-])s1)N1CCCCC1` the outcome was “inactive”. In the case of `CC1CN(C(=O)/C=C/c2ccc([N+](=O)[O-])s2)CC(C)O1` (stereo not drawn), the outcome is reported as “inactive”. In the case of `COc1ccc(C=C(c2nc3ccccc3s2)c2nc3ccccc3s2)cc1O`, the outcome is reported as “inactive”. In the case of `Cc1c(-c2cccc(Cl)c2)nc2ccccc2c1C(=O)OC/C(O)=C(\C#N)c1nc2ccccc2[nH]1`, the outcome is reported as “inactive”. With `COCC(=O)OC/C(O)=C(\C#N)c1nc2ccccc2[nH]1` the outcome was “inactive”. For `COc1ccc(NC(=O)C2Cc3c(-c4ccc5c(c4)OCO5)ccnc3O2)cc1` (stereo not drawn), the outcome was “inactive”. In the case of `COc1ccc(NC(=O)C2Cc3c(-c4cccc(C(C)=O)c4)ccnc3O2)cn1` (stereo not drawn), the outcome is reported as “inactive”. For `COc1ccc(CCCNC(=O)C2Cc3c(-c4cccc(C(C)=O)c4)ccnc3O2)cc1` (stereo not drawn), the outcome was “inactive”. In the case of `CC(=O)Nc1cccc(-c2ccnc3c2CC(C(=O)NCc2ccco2)O3)c1` (stereo not drawn), the outcome is reported as “inactive”. In the case of `CS(=O)(=O)Nc1cccc(NC(=O)C2Cc3c(-c4ccccc4)ccnc3O2)c1` (stereo not drawn), the outcome is reported as “inactive”. With `COc1ccc2nc(C)cc(Nc3ccc(N4CCOCC4)cc3)c2c1` the outcome was “inactive”. In the case of `COc1ccc(Nc2cc(C)nc3ccc(OC)cc23)cc1`, the outcome is reported as “inactive”. For `CN(C1=C(NC(=O)c2ccc(Cl)cc2)C(=O)c2ccccc2C1=O)c1ccccc1`, the outcome was “inactive”. For `CC[C@@H]1CC=C[C@H]2[C@H]1C(=O)N(Cc1ccccc1)[C@H]2c1ccoc1`, the outcome was “inactive”. In the case of `O=C(OCn1ncc(Cl)c(Cl)c1=O)c1ccc(C(F)(F)F)cc1`, the outcome is reported as “inactive”. With `NC(=O)/C=C\C(=O)Nc1cccc(C(F)(F)F)c1` the outcome was “inactive”. In the case of `C=CCOc1ccc(C2C(C#N)=C(N)N(Nc3ccccc3)C3=C2C(=O)CCC3)cc1OC` (stereo not drawn), the outcome is reported as “inactive”. With `COc1cc(-c2cc3nc(NCCOc4ccccc4)ccn3n2)cc(OC)c1OC` the outcome was “inactive”. For `CCOC(=O)/C=C(\C)Sc1cc(=O)oc2ccccc12`, the outcome was “inactive”. For `CCc1ccc(/C=N/NC(=O)c2cc(-c3ccncc3)nc3ccccc23)s1`, the outcome was “inactive”. For `O=C(N=Nc1c(O)[nH]c2ccc(Br)cc12)c1cc(-c2cccs2)nc2ccccc12`, the outcome was “inactive”. For `C=C(C)Cc1c(C)c(C#N)c2nc3ccccc3n2c1NCCCN(C)C`, the outcome was “inactive”. In the case of `COc1cc(C2c3cc4c(cc3OC(Nc3ccc(C(=O)O)cc3)C2C)OCO4)cc(OC)c1OC` (stereo not drawn), the outcome is reported as “inactive”. For `COc1ccc(CCCNC(=O)C2(C)Cc3c(-c4ccc5c(c4)OCO5)ccnc3O2)cc1` (stereo not drawn), the outcome was “inactive”. With `Clc1cccc(Cl)c1Cn1cnc2c(NCc3ccco3)ncnc21` the outcome was “inactive”. With `CCN(CC)Cc1cc(Nc2c3ccccc3nc3c4ccccc4n(C)c23)cc(CN(CC)CC)c1O` the outcome was “inactive”. In the case of `Cc1ccc2cc(CN(CCCN(C)C)C(=O)NCc3ccccc3)c(=O)[nH]c2c1C`, the outcome is reported as “inactive”. In the case of `COc1ccc(CN2C(=O)C(C)Nc3ncnc(N4CCc5ccccc5C4)c32)cc1` (stereo not drawn), the outcome is reported as “inactive”. With `COc1ccc2[nH]c3c(N4CCC(O)(c5cccc(C(F)(F)F)c5)CC4)ncnc3c2c1` the outcome was “inactive”. For `Cc1nc2ccccc2c2oc(C(=O)NCCCN3CC(C)CC(C)C3)cc12` (stereo not drawn), the outcome was “inactive”. With `O=C(NCC1CCCO1)c1cc(-c2ccccc2)on1` (stereo not drawn) the outcome was “inactive”. For `O=C1C=C(Nc2ccc(Cl)cc2Cl)CC(c2ccco2)C1` (stereo not drawn), the outcome was “inactive”. With `NC(=O)CC(NC(=O)c1ccc(Br)cc1)c1ccc(N2CCCCCCC2)c([N+](=O)[O-])c1` (stereo not drawn) the outcome was “inactive”. With `NC(=O)CC(NC(=O)Cc1ccc(Cl)cc1)c1ccc(NC2CCCC2)c([N+](=O)[O-])c1` (stereo not drawn) the outcome was “inactive”. For `NC(=O)CC(NC(=O)Cc1ccc(Br)cc1)c1ccc(NCc2cc(F)ccc2F)c([N+](=O)[O-])c1` (stereo not drawn), the outcome was “inactive”. For `NC(=O)CC(NC(=O)Cc1ccc(Cl)cc1)c1ccc(NC2CCN(Cc3ccccc3)CC2)c([N+](=O)[O-])c1` (stereo not drawn), the outcome was “inactive”. In the case of `NC(=O)CC(NC(=O)Cc1ccc(Cl)cc1)c1ccc(NC2CC3CCC2C3)c([N+](=O)[O-])c1` (stereo not drawn), the outcome is reported as “inactive”. With `O=C(CC1Sc2ccccc2NC1=O)NNc1ccc(Cl)c(Cl)c1` (stereo not drawn) the outcome was “inactive”. For `CCCCOc1ccccc1C1CC(=O)NC2=C1C(=O)CCC2` (stereo not drawn), the outcome was “inactive”. For `CC(C)Nc1ccc(C(CC(N)=O)NC(=O)Cc2ccc(Br)cc2)cc1[N+](=O)[O-]` (stereo not drawn), the outcome was “inactive”. In the case of `COc1ccc(C=CC(=O)c2ccc3cc(OC)c(OC)cc3c2)cc1OC`, the outcome is reported as “inactive”. In the case of `COc1ccc(NC(=O)c2cccc(Oc3ccccc3)c2)cn1`, the outcome is reported as “inactive”. For `O=C(NC1CCCCC1)C(c1cccnc1)N(C(=O)CCl)c1cccc(Cl)c1` (stereo not drawn), the outcome was “inactive”. In the case of `Cc1cccc(N2C(=O)CC(N3CCN(C(=O)c4ccccc4)CC3)C2=O)c1` (stereo not drawn), the outcome is reported as “inactive”. With `Cn1c(C(=O)NC2CCCCCC2)cc2c(=O)n(C)c3ccccc3c21` the outcome was “inactive”. With `Cc1ccc(S(=O)(=O)N(C)C[C@@H]2Oc3ccc(NC(=O)CCC(F)(F)F)cc3CC(=O)N([C@@H](C)CO)C[C@@H]2C)cc1` the outcome was “inactive”. With `C[C@H](CO)N1C[C@H](C)[C@@H](CN(C)Cc2ccccc2)Oc2ccc(NC(=O)CCCCCC(=O)Nc3ccccc3N)cc2C1=O` the outcome was “inactive”.

Reference: PubChem BioAssay AID624404 (Broad Institute, 2012)
